Source: PubChem BioAssay
A selection: hits, their analogues and other compounds. The true share with any hit is near 2.2%.
CF NFkB inh = cystic fibrosis NF-kB activation inhibition; KKLEB NF-kB-GFP reporter, PAF-induced, GFP fluorescence overnight; inhibition, % at 5 µM; 360,000 tested, 0.86% active; AID 588850;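 active = at least 50% inhibition at 5 µM, scaled per plate between neutral and stimulator controls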;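 also: PAF is a Pseudomonas aeruginosa culture filtrate used as stimulus; plate controls were PAF-stimulated DMSO wells for no effect and unstimulated DMSO wells for full effect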
KKLEB tox = CF airway cell cytotoxicity counter-screen | activity change (cytotoxicity), % at 5 µM | KKLEB CF airway cells viability, ATPlite luminescence, overnight; stronger effect = lower value; cells stimulated with P. aeruginosa culture filtrate | 360,000 tested, 0.36% active;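 active = corrected activity change at or below -50% at 5 µM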
HIF-2a block = blocks HIF-2a reporter activity | 786-0 RCC cells HIF-2a reporter, luciferase luminescence, overnight | inhibition, % at 18.8 µM | 360,000 tested, 0.72% active;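 active = inhibition of the luminescence signal of 40% or more relative to plate controls, in a single-dose primary screen at 18.75 µM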
PPC-1+TRAIL kill = PPC-1 cancer cell killing with TRAIL present. PPC-1 cells + TRAIL, ATPLite viability luminescence. cell killing (% activity), % at 4 µM or 5 µM. 220,000 tested, 0.41% active;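 active = cell killing above 50% in the first pass at 4 µM, then a duplicate retest at 5 µM averaging 50% or more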;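 also: plate controls were cells with TRAIL plus DMSO for no effect and medium-only wells lacking cells for full effect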
hiPSC survival = increases survival of single human iPS cells | AID 602274 | hiPSC single-cell survival, ATPlite luminescence; 100% = ROCK inhibitor wells, 0% = DMSO | 360,000 tested, 0.044% active | survival enhancement, % at 20 µM; in the data active = survival enhancement above about 18%;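 also: cells exposed to compounds for 16 hours before the ATP read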
TRAIL sens C8 = caspase-8 TRAIL sensitization. NB7+C8 cells + TRAIL, ATPlite viability luminescence. AID 624354. inhibition (viability loss, TRAIL sensitization), % at 10 µM. 360,000 tested, 1% active;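 active = compounds causing at least 50% loss of cell viability in the single-dose screen, relative to plate controls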
PPC1 cytotox = PPC-1 cell cytotoxicity; shares compounds with PPC-1+TRAIL kill; PPC-1 viability, ATPlite luminescence, overnight; cytotoxicity, % at 5 µM; 1,200 tested, 50% active; AID 1447;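 active = reconfirmed compounds whose average cytotoxicity reaches 50% or more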;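 also: 0% = DMSO-treated cells and 100% = wells holding medium but no cells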
* marks the source's active call; other numbers are inactive results; / = no result shown.

SMILES	CF NFkB inh	KKLEB tox	HIF-2a block	PPC-1+TRAIL kill	hiPSC survival	TRAIL sens C8	PPC1 cytotox
Nc1ncnc2c1ncn2C1OC(C(=O)NC2CC2)C(O)C1O (configuration not stated)	1	-9	10	/	6	-8	/
O=C1C(=C2SCCCS2)CC/C1=C\c1ccc(F)cc1	-11	-78*	65*	90*	-9	84*	90*
CCNC(=S)NNC(=O)c1cc(-c2cccc(C)c2)nc2ccccc12	-15	-12	-223	66*	-1	61*	65*
CC(C)c1ccc(Nc2nnc(SCC(=O)Nc3ncc(S(=O)(=O)c4ccc([N+](=O)[O-])cc4)s3)s2)cc1	27	-34	-113	64*	-2	76*	65*
COc1ccc(/C=C/c2cc(C(F)(F)F)on2)cc1	-12	7	-61	16	1	-7	/
CC(=O)OCC(O)C1(O)CCC2C3CCC4=CC(=O)CCC4(C)C3C(O)CC21C (configuration not stated)	42	-3	12	/	-1	7	/
Cc1cc2c(cc1C)CSC(c1ccccc1O)SC2	-24	4	-3	38	-1	11	/
COc1ccc(C2C(C(=O)N3CCOCC3)c3ccccc3C(=O)N2c2ccc(OC)cc2)cc1 (configuration not stated)	12	-12	8	7	-1	2	/
CCn1c(NC(=O)/C=C/c2ccc(F)cc2)nc2ccccc21	-9	6	-52	/	0	3	/
CCN(CC)CCCNc1nc2cc(OC)c(OC)cc2c2nc(-c3cccnc3)nn12	-83	-5	15	-4	-5	25	/
CCN(CC)CCCNc1nc2cc(OC)c(OC)cc2c2nc(-c3ccccc3)nn12	-110	-5	16	26	-6	11	22
O=C(N/N=C/c1ccc2ncccc2c1)c1ccco1	8	-10	15	68*	-3	80*	70*
Cc1ccc(C(=O)NC2=NCCS2)cc1	/	/	/	-2	/	/	/
CNC(=O)Nc1cc(NC(=O)NC)cc(C(F)(F)F)c1	9	-2	21	1	0	2	/
CCCCOc1ccc(C(=O)NCC(=O)NCC2CCCO2)cc1 (configuration not stated)	-6	8	7	/	0	-17	/
COc1cccc(C(=O)Cn2c(NCCO)nc3ccccc32)c1	-7	-15	6	11	2	1	/
CCOC(=O)c1c(SCC(=O)Nc2nccs2)nc(C)c(C)c1C	11	-2	-190	/	0	11	/
Cc1ccc2nc(NC(=O)CN3C(=O)C4CC=CCC4C3=O)sc2c1 (configuration not stated)	17	-8	-59	9	-1	3	21
CC(C)NC(=O)c1onc(CSc2ccc(F)cc2)c1C(=O)O	-5	3	9	11	1	2	/
Cc1nc2sc(-c3ccccc3)cc2c(=O)[nH]1	4	-26	-65	65*	-4	77*	61*
CCS/C(N)=N/N=C/c1cc(C)ccc1O	-8	-11	-243	62*	-6	72*	64*
O=C1c2ccccc2-c2nnc(-c3ccccc3)cc21	-2	-12	-77	63*	-6	75*	65*
COc1ccc(-n2c(C)cc(SC)c(C(C)=O)c2=S)cc1	-5	6	15	14	1	-5	-7
CCC1SC(C)C/C(=N/NC(N)=O)C1C (configuration not stated)	-1	2	16	1	-1	-12	/
O=C(NC(=S)Nc1ccc(CN2CCOCC2)cc1)c1ccc([N+](=O)[O-])cc1	-9	4	15	-2	1	7	/
Clc1cccc(-c2cc3nc4c(c(N5CCOCC5)n3n2)CCCC4)c1	18	-11	-80	11	0	17	12
Cc1ccc(C(=O)CC(=O)c2ccccc2C)c(O)c1	-14	9	-87	/	-1	-9	/
CCOC(=O)C1C(=O)NCC2CCCC21 (configuration not stated)	-2	-2	13	6	-3	7	4
CCOC(=O)C1=C(COC(=O)[C@@H]2CCCN2S(=O)(=O)c2ccc(C)cc2)NC(=O)NC1C (some centres not stated)	0	2	5	/	0	8	/
COc1ccc(C2=NNC(=O)C2(C)Br)cc1 (configuration not stated)	20	0	17	/	-1	-3	/
